The values below come from the supplement of paper PMC10338343.

± gives the standard deviation.

The test system of the first test is MILI (PIWIL2) piRISC loaded with L1MC piRNA (26 nt). In words: pre-steady-state target cleavage rate (min^-1); guide: L1MC piRNA 5'p-UAACUAAAUACUAUGCAAGCUGUAGG; MIWI and MILI are mouse PIWI proteins and EfPiwi is from a freshwater sponge; tags in brackets are library labels; higher = faster piRNA-guided slicing of the target. The following applies: auxiliary factor: 500 nM mouse GTSF1. The protocol:
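Cleave-'n-Seq: a library of target RNAs (target site embedded in constant flanks, ACAGCATTCCGCGTTAGTGATATCCG... 5' flank; DNA-blocked outside the site) at 0.1 nM was incubated with 1 nM active mouse MILI or MIWI piRISC (synthetic 5'-monophosphorylated piRNA guide) with or without 500 nM mouse GTSF1 at 33 °C for 1 min to 16 h. Uncleaved targets were sequenced and normalised to non-target controls, and the pooled three trials were fitted to a burst-and-steady-state model to give the pre-steady-state cleavage rate (min^-1; k3 is constrained to at most 1e-4). Sequence is the target site only; target names encode pairing extent (gX:gY) and contiguous / 1-mismatch / 2-mismatch / bulge geometry. Fits with R² ≤ 0 are excluded.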
As to UCCUCCUACAGCUUGCAUAGUUAUUAGUAA, the “pre-steady-state target cleavage rate” value was 0.031 ± 0.011.

For the sequence UCCUGCUACAGCUUGCAAUCUAUUUAGUUA, the “pre-steady-state target cleavage rate” value turned out to be 0.0303 ± 0.0068.

For the sequence UCCUGGAUCAGCUUGCAUAGUAUUUAGGUA, the “pre-steady-state target cleavage rate” value worked out at 0.0936 ± 0.021.

UCCUGGAACAGCUUGCAUAGUAUUAGUUA: the “pre-steady-state target cleavage rate” value was 0.199 ± 0.016.

Consider UCCUGGAUCAGCUUGCAUAGUAUUAAGUUA, for which the “pre-steady-state target cleavage rate” value was determined as 0.262 ± 0.026.

For the sequence UCCUGGAUCACGCUUGCAUAGUAUUUAGUUA, the “pre-steady-state target cleavage rate” value is 0.205 ± 0.018.

Turning to UCCUGGAACUGGUUGCAUAGUAUUUAGUUA, the “pre-steady-state target cleavage rate” value was determined as 0.202 ± 0.018.

Take UCCUGGAUGUGCAUGCAUAGUAUUUAGAAA: the “pre-steady-state target cleavage rate” value amounted to 0.0733 ± 0.013.

For UCCUGGAUCAGCUUGCUAGUAUUUAGUUA, the “pre-steady-state target cleavage rate” value was 0.0105 ± 0.0043.

Turning to UCCUGCUACAGCUUGCAUAGUUAUUUCAAA, the “pre-steady-state target cleavage rate” value is 0.0109 ± 0.0051.

On to UCCUGGAUGAGCAUGCUUAGUAUUUAGUUA, for which the “pre-steady-state target cleavage rate” value was found to be 0.115 ± 0.011.

For the sequence “UCCUGGAACAGCUUGCAUAGUAUUUAGUUG [g2:g23:cont:t1G]”, the “pre-steady-state target cleavage rate” value is 0.252 ± 0.024.

For the sequence UCCUGGAUCUGCUUGCAUAGUUUUUAGUUA, the “pre-steady-state target cleavage rate” value turned out to be 0.0213 ± 0.0057.

As to UCCUGGUACAGCUUGCAUAGUAUUAGUUA, the “pre-steady-state target cleavage rate” value was found to be 0.327 ± 0.053.

With UCCUGGAUGUCGAUGCAUAGUAUUAUAGUUA, the “pre-steady-state target cleavage rate” value came to 0.123 ± 0.021.

Regarding UCCUGCUACAGCUUGCAAAGUAUUUUCAAA, the “pre-steady-state target cleavage rate” value amounted to 0.0624 ± 0.02.

In the case of UCCUGCUACAGCUACGAUAGUAUUUAGUAA, the “pre-steady-state target cleavage rate” value worked out at 0.185 ± 0.035.

Regarding UCCUGGUACAGCUACGAUAGUAUUUAGUUA, the “pre-steady-state target cleavage rate” value turned out to be 0.15 ± 0.016.

Take UCCUGGAUCAGCUUGCAUAGUAUAUACUUA: the “pre-steady-state target cleavage rate” value was 0.0182 ± 0.0062.

On to UCCUGGAUGAGCUUGCAUAGUAAAUAGUUA, for which the “pre-steady-state target cleavage rate” value is 0.114 ± 0.015.

Turning to UCCUGCUUCAGCUUGCAUAGUAUUUACAAA, the “pre-steady-state target cleavage rate” value turned out to be 0.212 ± 0.047.

Take UCCUGGAUGAGCUUGGAAAGUAUUUAGUUA: the “pre-steady-state target cleavage rate” value worked out at 0.0843 ± 0.011.

Take UCCUGGAUGUCGUUGCAUAGUAUUCAGUUA: the “pre-steady-state target cleavage rate” value came out at 0.0553 ± 0.018.

Turning to UCCUCCUACAGCUUGCAUCAGUAUUUAGUUA, the “pre-steady-state target cleavage rate” value is 0.0234 ± 0.0093.

In the case of UCCUGGAUGUGACUUGCAUAGUAUUUAGUUA, the “pre-steady-state target cleavage rate” value is 0.114 ± 0.019.

Staying with this test, now noted: auxiliary factor: none (no GTSF1).
On to UCCUGCUACAGCUUGCAAUCUAUUUAGUUA, for which the “pre-steady-state target cleavage rate” value came to 0.00243 ± 0.0019.

On to UCCUGGAUCAGCUUGCAUAGUAUUUAGGUA, for which the “pre-steady-state target cleavage rate” value is 0.00336 ± 0.0026.

For UCCUGGAACAGCUUGCAUAGUAUUAGUUA, the “pre-steady-state target cleavage rate” value worked out at 0.0037 ± 0.0023.

For the sequence UCCUGGAUCAGCUUGCAUAGUAUUAAGUUA, the “pre-steady-state target cleavage rate” value is 0.00729 ± 0.0019.

Consider UCCUGGAUCACGCUUGCAUAGUAUUUAGUUA, for which the “pre-steady-state target cleavage rate” value came out at 0.00715 ± 0.0036.

As to UCCUGGAACUGGUUGCAUAGUAUUUAGUUA, the “pre-steady-state target cleavage rate” value turned out to be 0.0046 ± 0.0029.

On to UCCUGGAUGUGCAUGCAUAGUAUUUAGAAA, for which the “pre-steady-state target cleavage rate” value is 0.00295 ± 0.0029.

UCCUGGAUCAGCUUGCUAGUAUUUAGUUA: the “pre-steady-state target cleavage rate” value turned out to be 0.00365 ± 0.0022.

For UCCUGGAUGAGCAUGCUUAGUAUUUAGUUA, the “pre-steady-state target cleavage rate” value came to 0.0087 ± 0.0027.

In the case of “UCCUGGAACAGCUUGCAUAGUAUUUAGUUG [g2:g23:cont:t1G]”, the “pre-steady-state target cleavage rate” value was found to be 0.00663 ± 0.0021.

UCCUGGAUCUGCUUGCAUAGUUUUUAGUUA: the “pre-steady-state target cleavage rate” value stood at 0.00511 ± 0.002.

Regarding UCCUGGUACAGCUUGCAUAGUAUUAGUUA, the “pre-steady-state target cleavage rate” value came to 0.00515 ± 0.003.

As to UCCUGGAUGUCGAUGCAUAGUAUUAUAGUUA, the “pre-steady-state target cleavage rate” value was 0.00538 ± 0.0026.

As for UCCUGGUACAGCUACGAUAGUAUUUAGUUA, the “pre-steady-state target cleavage rate” value stood at 0.00343 ± 0.0026.

On to UCCUGGAUGAGCUUGGAAAGUAUUUAGUUA, for which the “pre-steady-state target cleavage rate” value came to 0.00571 ± 0.0018.

As to UCCUGGAUGUGACUUGCAUAGUAUUUAGUUA, the “pre-steady-state target cleavage rate” value was 0.00737 ± 0.0028.
